Reference: PubChem BioAssay
Several values for one entry are separate records, joined by “and”; a condition that tells them apart may be missing. Identical values can stand only once. Activity calls are given as the source filed them.

Legend:
[1] = optical density shifts of acrAB sulA E. coli – strain DRC41, OD650, 48 h, E. coli filamentation inducer project, primary screen (AID 1152); conditions: higher = more signal, called active from +8 up or from −8 down;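 also: E. coli MC1000 strain DRC41 lacking acrAB efflux pump and sulA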
[2] = probe aLefty1 binding on compound microarray – biochemical, small-molecule microarray, 635/667 nm fluorescence, primary screen (AID 1153); conditions: higher = more signal;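 also: score merges spot fluorescence with signal-to-noise ratio from the scanned slide images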
[3] = plasmodial surface anion channel blockers, osmotic lysis – cell-based, P. falciparum Indochina, OD700, 1 h, primary screen (AID 1154); conditions: P. falciparum Indochina infected RBC osmotic lysis, higher = more signal, called active from +8 up or from −8 down
[4] = plasmodial surface anion channel blockers, osmotic lysis – cell-based, P. falciparum Indochina, OD700, 2 h, primary screen (AID 1155);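 also: lysis reports solute entry through the parasite surface anion channel PSAC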; conditions: P. falciparum Indochina infected erythrocytes, higher = more signal, called active from +8 up or from −8 down
[5] = changes in parasitized red cell lysis, either direction – P. falciparum Indochina, OD700, 3 h, PSAC antagonist project, primary screen (AID 1156); conditions: P. falciparum-infected erythrocytes, osmotic lysis, higher = more signal, called active from +8 up or from −8 down
[6] = plasmodial surface anion channel blockers, osmotic lysis – cell-based, P. falciparum Indochina, OD700, 18 h, primary screen (AID 1157); conditions: P. falciparum Indochina infected erythrocytes, osmotic lysis OD700, 18 h; higher = more signal, called active from +8 up or from −8 down
[7] = S6 kinase pathway phospho-S6 level changes – cell-based, A549, cytoblot, luminescence, serum-stimulated, primary screen (AID 1158); conditions: 5 h, higher = more signal;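 also: serum-stimulated A549 lung adenocarcinoma cells; signal is phosphorylated S6 detected by cytoblot immunostaining with HRP secondary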
[8] = biological target: NADPH oxidase 2 (Homo sapiens) (UniProt P04839); assay: compounds shifting NOX2 Amplex Red fluorescence – cell-based, HEK293-NOX2, PMA-stimulated, NOX inhibitor project, primary screen (AID 1159); conditions: 45 min, higher = more signal, called active from +8 up or from −8 down; also: test concentration not given here
[9] = biological target: NADPH oxidase 4 (Homo sapiens) (UniProt Q9NPH5); assay: compounds shifting NOX4 Amplex Red fluorescence – cell-based, HEK293-NOX4, tetracycline-induced, NOX inhibitor project, primary screen (AID 1160); conditions: HEK293-NOX4, Amplex Red H2O2 fluorescence, 45 min; higher = more signal, called active from +8 up or from −8 down
[10] = biological target: NADPH oxidase 5 (Homo sapiens) (UniProt Q96PH1); assay: compounds shifting NOX5 Amplex Red fluorescence – cell-based, HEK293-NOX5, NOX inhibitor project, primary screen (AID 1161); conditions: HEK293-NOX5, ionomycin, 45 min, higher = more signal
[11] = compound effects on lung adenocarcinoma cell viability – A549, calcein-AM fluorescence, 48 h, basal, profiling panel (AID 1162); conditions: higher = more signal; also: test concentration not given here
[12] = compound effects on differentiated 3T3-L1 adipocyte viability – cell-based, 3T3-L1 adipocytes, calcein-AM fluorescence, 48 h, basal, profiling panel (AID 1163); conditions: 3T3-L1 adipocytes viability, higher = more signal; also: test concentration not given here
[13] = compound effects on hepatocellular carcinoma cell viability – HepG2, calcein-AM fluorescence, 48 h, basal, profiling panel (AID 1164); conditions: higher = more signal; also: test concentration not given here
[14] = compound effects on multiple myeloma cell viability – MM1S, calcein-AM fluorescence, 48 h, basal, profiling panel (AID 1165); conditions: higher = more signal; also: test concentration not given here
[15] = calcein-AM signal in unstimulated myeloma cells – cell-based, calcein-AM fluorescence, 48 h, PK04 Diversity Set, profiling panel (AID 1166); conditions: RPMI8226 myeloma viability, higher = more signal;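 also: cells grown under basal conditions without added stimulus; test concentration not given here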
[16] = JC-1 mitochondrial signal, unstimulated HepG2 cells – cell-based, JC-1 fluorescence, 24 h, 100 nL compound, profiling panel (AID 1167); conditions: HepG2 mitochondrial potential, higher = more signal; also: test concentration not given here
[17] = JC-1 mitochondrial signal, unstimulated adipocytes – cell-based, JC-1 fluorescence, 3T3-L1 adipocytes, 24 h, 100 nL compound, profiling panel (AID 1168); conditions: JC-1 mitochondrial fluorescence, higher = more signal, called active from +8 up or from −8 down; also: test concentration not given here
[18] = JC-1 mitochondrial signal, unstimulated myeloma cells – cell-based, JC-1 fluorescence, RPMI8226, 24 h, 100 nL compound, profiling panel (AID 1169); conditions: JC-1 mitochondrial potential fluorescence, higher = more signal; also: test concentration not given here
[19] = JC-1 mitochondrial signal, unstimulated MM1S myeloma – cell-based, JC-1 fluorescence, 24 h, 100 nL compound, profiling panel (AID 1170); conditions: MM1S mitochondrial potential, higher = more signal; also: test concentration not given here
[20] = resazurin metabolic signal in A549 cells – cell-based, resazurin fluorescence, 24 h, PK04 Diversity Set, profiling panel (AID 1171); conditions: A549 viability, higher = more signal, called active from +8 up or from −8 down; also: test concentration not given here

NADPH oxidase 2 (Homo sapiens), sequence (P04839 whole entry, looked up): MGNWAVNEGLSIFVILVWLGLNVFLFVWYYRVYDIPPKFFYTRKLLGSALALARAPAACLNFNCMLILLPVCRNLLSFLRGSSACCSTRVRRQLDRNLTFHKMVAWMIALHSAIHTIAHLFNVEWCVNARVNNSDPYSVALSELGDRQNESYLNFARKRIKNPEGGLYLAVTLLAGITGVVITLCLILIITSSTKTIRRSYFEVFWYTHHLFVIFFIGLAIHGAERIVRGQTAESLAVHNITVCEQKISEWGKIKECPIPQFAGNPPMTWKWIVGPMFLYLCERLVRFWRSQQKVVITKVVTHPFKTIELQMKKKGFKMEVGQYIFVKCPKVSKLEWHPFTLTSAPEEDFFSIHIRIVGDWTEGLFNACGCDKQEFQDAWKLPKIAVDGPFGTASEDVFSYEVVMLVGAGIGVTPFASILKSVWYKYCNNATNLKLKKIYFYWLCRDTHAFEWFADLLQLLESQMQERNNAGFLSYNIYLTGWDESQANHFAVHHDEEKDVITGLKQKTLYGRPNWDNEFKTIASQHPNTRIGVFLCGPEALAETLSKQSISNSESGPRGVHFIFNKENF
NADPH oxidase 4 (Homo sapiens), sequence (Q9NPH5 whole entry, looked up): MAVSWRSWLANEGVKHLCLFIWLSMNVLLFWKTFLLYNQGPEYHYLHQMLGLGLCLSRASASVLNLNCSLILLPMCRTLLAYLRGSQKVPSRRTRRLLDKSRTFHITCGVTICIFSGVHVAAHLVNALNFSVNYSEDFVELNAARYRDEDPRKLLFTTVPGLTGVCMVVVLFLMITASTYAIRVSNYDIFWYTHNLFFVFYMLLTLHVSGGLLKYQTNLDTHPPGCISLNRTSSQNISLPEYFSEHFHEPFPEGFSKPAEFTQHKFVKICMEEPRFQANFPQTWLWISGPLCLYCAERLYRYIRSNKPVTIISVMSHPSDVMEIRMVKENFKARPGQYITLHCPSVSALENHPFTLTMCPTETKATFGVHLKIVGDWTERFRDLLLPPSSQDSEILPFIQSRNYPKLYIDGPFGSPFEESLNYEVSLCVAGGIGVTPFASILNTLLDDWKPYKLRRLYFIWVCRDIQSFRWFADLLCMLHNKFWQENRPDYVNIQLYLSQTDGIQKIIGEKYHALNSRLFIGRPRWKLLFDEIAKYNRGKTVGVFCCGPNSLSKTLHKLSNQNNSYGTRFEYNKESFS
NADPH oxidase 5 (Homo sapiens), sequence (Q96PH1 whole entry, looked up): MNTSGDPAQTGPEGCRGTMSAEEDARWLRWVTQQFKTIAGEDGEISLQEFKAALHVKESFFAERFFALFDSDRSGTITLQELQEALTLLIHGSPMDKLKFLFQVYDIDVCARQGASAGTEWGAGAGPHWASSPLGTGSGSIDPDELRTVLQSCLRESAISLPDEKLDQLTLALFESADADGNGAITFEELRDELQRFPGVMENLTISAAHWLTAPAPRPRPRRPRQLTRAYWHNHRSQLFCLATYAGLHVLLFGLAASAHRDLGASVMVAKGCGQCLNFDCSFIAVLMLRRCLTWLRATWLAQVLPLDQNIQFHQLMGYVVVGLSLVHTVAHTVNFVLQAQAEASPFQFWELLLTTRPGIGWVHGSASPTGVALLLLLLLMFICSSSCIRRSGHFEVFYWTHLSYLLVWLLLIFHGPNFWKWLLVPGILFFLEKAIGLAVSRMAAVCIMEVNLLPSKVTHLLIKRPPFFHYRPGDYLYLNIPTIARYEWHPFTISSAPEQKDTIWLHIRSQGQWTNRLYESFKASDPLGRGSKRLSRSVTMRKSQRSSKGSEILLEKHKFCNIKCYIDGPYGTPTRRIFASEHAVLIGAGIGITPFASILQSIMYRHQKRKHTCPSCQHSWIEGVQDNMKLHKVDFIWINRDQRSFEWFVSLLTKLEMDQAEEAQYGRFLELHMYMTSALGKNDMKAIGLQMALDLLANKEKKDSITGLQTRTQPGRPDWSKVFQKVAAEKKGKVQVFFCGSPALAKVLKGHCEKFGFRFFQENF

Compound: CC(CO)N1C(=O)[C@@H]2C3C(=O)OCCC=C[C@H]3OC23C=CCN(Cc2ccccc2)C(=O)[C@@H]13 (stereo not given in full)
- z-score [1]: 0.697 (inactive) and 0.925 (inactive)
- composite z-score [2]: -0.0162 and 0.132
- z-score [3]: 3.31 (inactive) and 0.464 (inactive)
- z-score [4]: 1.11 (inactive) and 0.0933 (inactive)
- z-score [5]: 1.21 (inactive) and 1.05 (inactive)
- z-score [6]: 0.403 (inactive) and 0.258 (inactive)
- z-score [7]: -0.388 and -0.526
- z-score [8]: 1.26 (inactive) and 1.71 (inactive)
- z-score [9]: 1.09 (inactive) and -0.409 (inactive)
- z-score [10]: 2.15 and 2.85
- z-score [11]: 0.606 and 0.0694
- z-score [12]: 0.888 and 0.458
- z-score [13]: 0.237 and 0.113
- z-score [14]: 0.34 and 0.311
- z-score [15]: -0.306 and -0.454
- z-score [16]: 0.567 and 0.15
- z-score [17]: 0.932 (inactive) and 0.902 (inactive)
- z-score [18]: -0.914 and 0.0338
- z-score [19]: 0.789 and 0.282
- z-score [20]: 0.305 (inactive) and 0.147 (inactive)

Compound: CO[C@H]1COC(=O)CC=C[C@@H](C)COC(=O)[C@H](CCSC)NC(=O)CC=C[C@@H]1C
- z-score [1]: -0.949 (inactive) and -0.0368 (inactive)
- composite z-score [2]: -0.188 and 0.32
- z-score [3]: -0.304 (inactive) and 0.171 (inactive)
- z-score [4]: -0.237 (inactive) and 0.588 (inactive)
- z-score [5]: -0.425 (inactive) and -0.189 (inactive)
- z-score [6]: 0.256 (inactive) and -0.0409 (inactive)
- z-score [7]: 0.676 and 0.163
- z-score [8]: 1.07 (inactive) and -1.99 (inactive)
- z-score [9]: -0.824 (inactive) and 0.413 (inactive)
- z-score [10]: -0.812 and -0.479
- z-score [11]: -0.875 and -0.577
- z-score [12]: 0.584 and 0.153
- z-score [13]: -0.442 and 0.338
- z-score [14]: 0.0739 and -0.242
- z-score [15]: -0.858 and 0.708
- z-score [16]: 0.755 and 0.535
- z-score [17]: -0.153 (inactive) and 0.157 (inactive)
- z-score [18]: -0.688 and 0.358
- z-score [19]: 0.588 and 1.85
- z-score [20]: -0.8 (inactive) and 0.705 (inactive)

Compound: Cc1ccc(S(=O)(=O)N[C@H]2COC(=O)[C@@H](C)COC(=O)[C@H](C)NC(=O)CC=C[C@H]2C)cc1
- z-score [1]: -0.117 (inactive)
- composite z-score [2]: -0.195
- z-score [3]: -0.306 (inactive)
- z-score [4]: 0.286 (inactive)
- z-score [5]: 0.501 (inactive)
- z-score [6]: 0.0584 (inactive)
- z-score [7]: -0.177
- z-score [8]: -1.36 (inactive)
- z-score [9]: 0.555 (inactive)
- z-score [10]: 0.0658
- z-score [11]: 0.437
- z-score [12]: 0.0608
- z-score [13]: -0.107
- z-score [14]: 0.143
- z-score [15]: 0.0608
- z-score [16]: 0.125
- z-score [17]: 0.198 (inactive)
- z-score [18]: -0.137
- z-score [19]: 0.894
- z-score [20]: 1.57 (inactive)

Compound: C=C(C)C(=O)OC[C@@H]1CN2[C@@H](CC[C@@H](C)[C@@H]2c2ccc(Br)cc2)C(=O)O1
- z-score [1]: -0.181 (inactive)
- composite z-score [2]: 0.218
- z-score [3]: 1.51 (inactive)
- z-score [4]: 0.0995 (inactive)
- z-score [5]: 0.289 (inactive)
- z-score [6]: 0.294 (inactive)
- z-score [7]: 0.525
- z-score [8]: -0.29 (inactive)
- z-score [9]: 1 (inactive)
- z-score [10]: 0.481
- z-score [11]: 0.254
- z-score [12]: -0.2
- z-score [13]: 1.08
- z-score [14]: 0.419
- z-score [15]: 0.427
- z-score [16]: 0.642
- z-score [17]: 0.945 (inactive)
- z-score [18]: -0.28
- z-score [19]: -0.631
- z-score [20]: 0.173 (inactive)

Compound: C=CCN(C(=O)C1N(c2ccc(CCO)cc2)C(=O)C2C(C(=O)O)C3C=CC21O3)c1ccc(OC)cc1 (stereo not given)
- z-score [1]: -0.0883 (inactive) and 1.76 (inactive)
- composite z-score [2]: -0.147 and -0.216
- z-score [3]: 2.34 (inactive) and 0.289 (inactive)
- z-score [4]: 0.752 (inactive) and -0.136 (inactive)
- z-score [5]: -0.0787 (inactive) and -0.0798 (inactive)
- z-score [6]: 0.258 (inactive) and 0.284 (inactive)
- z-score [7]: 0.0631 and 2.4
- z-score [8]: 1.27 (inactive) and -0.00582 (inactive)
- z-score [9]: -1.05 (inactive) and -0.234 (inactive)
- z-score [10]: 2.64 and -0.701
- z-score [11]: 0.414 and -0.783
- z-score [12]: 0.432 and 0.014
- z-score [13]: -0.535 and -0.905
- z-score [14]: 1.02 and 1.1
- z-score [15]: -0.0159 and 0.492
- z-score [16]: -0.19 and -0.0346
- z-score [17]: -0.246 (inactive) and -0.356 (inactive)
- z-score [18]: -0.0146 and 0.609
- z-score [19]: -0.358 and 0.691
- z-score [20]: -1.23 (inactive) and 0.468 (inactive)

Compound: CC(C)CON=C1C[C@@H](O)[C@@H](O)[C@@H]2[C@@H]3C(=O)N(c4cccc(Oc5ccccc5)c4)C(=O)[C@@H]3CC[C@H]12
- z-score [1]: 0.525 (inactive)
- composite z-score [2]: -0.298
- z-score [3]: -0.436 (inactive)
- z-score [4]: 0.0644 (inactive)
- z-score [5]: 0.388 (inactive)
- z-score [6]: 0.158 (inactive)
- z-score [7]: -0.157
- z-score [8]: -0.831 (inactive)
- z-score [9]: 0.11 (inactive)
- z-score [10]: -0.144
- z-score [11]: 0.259
- z-score [12]: 0.425
- z-score [13]: -0.641
- z-score [14]: 0.957
- z-score [15]: -0.0145
- z-score [16]: 1.34
- z-score [17]: 0.461 (inactive)
- z-score [18]: 0.288
- z-score [19]: -0.309
- z-score [20]: -0.0819 (inactive)
